Data taken from PubChem BioAssay (Tox21).
Results filed as inconclusive are left out. Activity calls are given as the source filed them. Unless noted, the call rests on the fitted dose curve; in most records, active means well fitted curve in the direction sought with a large enough effect in the repeat runs; inconclusive means weak or mixed curves; inactive means no such curve, though single readings can be large; an effect the other way counts as inactive or inconclusive. Non-standard residues stand in square brackets, D forms with d. Residues, ends and D or L forms follow the SMILES beside them. *: point of attachment. Sta = CC(C)C[C@H](N)[C@@H](O)CC(=O)O; Isovaleryl = CC(C)CC(=O)*

What was measured:
[1] = qHTS assay to identify small molecule antagonists of the glucocorticoid receptor (GR) signaling pathway - cell viability counter screen (AID 720693); further: nearly all actives have a fitted effect of over 55% in size
[2] = qHTS assay for identifying genotoxic compounds that show differential cytotoxicity against isogenic chicken DT40 cell lines with known DNA damage response pathways - Rev3 mutant cell line (AID 743014); further: nearly all actives have a fitted effect of over 55% in size
[3] = qHTS assay for identifying genotoxic compounds that show differential cytotoxicity against isogenic chicken DT40 cell lines with known DNA damage response pathways - Rad54/Ku70 mutant cell line (AID 743015); further: nearly all actives have a fitted effect of over 60% in size
[4] = qHTS assay to identify small molecule antagonists of the androgen receptor (AR) signaling pathway - cell viability counter screen (AID 743033; further: nearly all actives have a fitted effect of over 45% in size)
[5] = qHTS assay to identify small molecule antagonists of the androgen receptor (AR) signaling pathway using the MDA cell line - cell viability counter screen (AID 743041; further: nearly all actives have a fitted effect of over 45% in size)
In short: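 MDA-kb2 AR-luc cells (MMTV-luciferase, AR/GR responsive) treated with compounds plus R1881 agonist for 16 h at 37C. CellTiter-Fluor added at 15.5 h; fluorescence read after 30 min in the same wells.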

[6] = qHTS assay to identify small molecule antagonists of the thyroid receptor (TR) signaling pathway - cell viability counter screen (AID 743064); further: nearly all actives have a fitted effect of over 50% in size
In short: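 In rat pituitary GH3.TRE-Luc reporter cells co-exposed to compound and 1 nM T3 for 23.5 h, cytotoxicity was assessed with CellTiter-Fluor in the same wells, read by fluorescence.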

[7] = qHTS assay to identify small molecule antagonists of the thyroid receptor (TR) signaling pathway (AID 743065); further: series mostly up to about 70 µM; nearly all actives have a fitted effect of over 55% in size
In short: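 GH3.TRE-Luc rat pituitary cells (two TREs driving luciferase) were dosed with compound, then stimulated with 1 nM T3 (final) for 23.5 h at 37 C. ONE-Glo luminescence was the read-out, with CellTiter-Fluor fluorescence as the cytotoxicity counter-screen.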

[8] = system: thyroid hormone receptor (rat, GH3 cells); assay: qHTS assay to identify small molecule agonists of the thyroid receptor (TR) signaling pathway (AID 743066; calls by dose curve)
[9] = biological target: Estrogen receptor (Homo sapiens) (UniProt P03372); assay: qHTS assay to identify small molecule antagonists of the estrogen receptor alpha (ER-alpha) signaling pathway (AID 743069; active means well fitted curve in the direction sought with a large enough effect in the signal ratio in the repeat runs, not every such curve was filed as active; the % refers to the signal ratio)
Estrogen receptor (Homo sapiens), sequence (P03372 whole entry, looked up): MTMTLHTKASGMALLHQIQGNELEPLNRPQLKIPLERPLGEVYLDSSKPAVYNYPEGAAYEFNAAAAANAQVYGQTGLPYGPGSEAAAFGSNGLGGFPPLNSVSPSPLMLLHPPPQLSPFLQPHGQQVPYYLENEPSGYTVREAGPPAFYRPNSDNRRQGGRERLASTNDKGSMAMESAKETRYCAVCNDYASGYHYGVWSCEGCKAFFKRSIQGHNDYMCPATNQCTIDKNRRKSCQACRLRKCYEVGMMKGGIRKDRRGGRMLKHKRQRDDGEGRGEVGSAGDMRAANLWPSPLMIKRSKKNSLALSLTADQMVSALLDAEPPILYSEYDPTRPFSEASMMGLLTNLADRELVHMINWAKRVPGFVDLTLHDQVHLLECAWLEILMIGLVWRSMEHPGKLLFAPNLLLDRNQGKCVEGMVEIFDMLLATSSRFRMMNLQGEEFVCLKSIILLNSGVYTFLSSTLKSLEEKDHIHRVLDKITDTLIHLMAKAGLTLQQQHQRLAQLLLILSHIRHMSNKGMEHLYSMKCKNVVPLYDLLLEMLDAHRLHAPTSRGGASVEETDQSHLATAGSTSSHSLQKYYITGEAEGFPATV
In short: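 HEK293 ER-alpha-UAS-bla GripTite cells, held overnight in 2% charcoal-stripped FBS, 5,000 cells/well, preincubated 4 h, then compound plus 17beta-estradiol for 18 h at 37C. Beta-lactamase read by LiveBLAzer B/G FRET substrate, 2 h at room temperature.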

[10] = qHTS assay to identify small molecule antagonists of the estrogen receptor alpha (ER-alpha) signaling pathway - cell viability counter screen (AID 743074; calls by dose curve;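 further: HEK293 cells carrying ER-alpha-UAS-bla reporter stimulated with 17beta-estradiol; nearly all actives have a fitted effect of over 45% in size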)
[11] = biological target: Estrogen receptor (Homo sapiens) (UniProt P03372); assay: qHTS assay to identify small molecule agonists of the estrogen receptor alpha (ER-alpha) signaling pathway (AID 743075; calls by dose curve)
[12] = biological target: Estrogen receptor (Homo sapiens) (UniProt P03372); assay: qHTS assay to identify small molecule agonists of the estrogen receptor alpha (ER-alpha) signaling pathway using the BG1 cell line (AID 743079); further: nearly all actives have a fitted effect of over 20% in size
[13] = qHTS assay to identify small molecule antagonists of the estrogen receptor alpha (ER-alpha) signaling pathway using the BG1 cell line (AID 743080; calls by dose curve;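 further: BG1 cells stimulated with 17beta-estradiol alongside compound; series mostly up to about 70 µM; nearly all actives have a fitted effect of over 25% in size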)
In short: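 Endogenous full-length ER-alpha in BG1-Luc-4E2 cells drives a stably integrated 4×ERE luciferase gene; compounds were tested against 17beta-estradiol over 21.5 h, with luminescence and multiplexed viability fluorescence recorded.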

[14] = qHTS assay to identify small molecule antagonists of the estrogen receptor alpha (ER-alpha) signaling pathway using the BG1 cell line - cell viability counter screen (AID 743081);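 further: compound given together with 17beta-estradiol as the ER stimulus; series mostly up to about 70 µM; nearly all actives have a fitted effect of over 45% in size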
[15] = biological target: Aromatase (Homo sapiens) (UniProt P11511); assay: qHTS assay to identify aromatase inhibitors (AID 743083); further: series mostly up to about 70 µM; nearly all actives have a fitted effect of over 55% in size
Aromatase (Homo sapiens), sequence (P11511 whole entry, looked up): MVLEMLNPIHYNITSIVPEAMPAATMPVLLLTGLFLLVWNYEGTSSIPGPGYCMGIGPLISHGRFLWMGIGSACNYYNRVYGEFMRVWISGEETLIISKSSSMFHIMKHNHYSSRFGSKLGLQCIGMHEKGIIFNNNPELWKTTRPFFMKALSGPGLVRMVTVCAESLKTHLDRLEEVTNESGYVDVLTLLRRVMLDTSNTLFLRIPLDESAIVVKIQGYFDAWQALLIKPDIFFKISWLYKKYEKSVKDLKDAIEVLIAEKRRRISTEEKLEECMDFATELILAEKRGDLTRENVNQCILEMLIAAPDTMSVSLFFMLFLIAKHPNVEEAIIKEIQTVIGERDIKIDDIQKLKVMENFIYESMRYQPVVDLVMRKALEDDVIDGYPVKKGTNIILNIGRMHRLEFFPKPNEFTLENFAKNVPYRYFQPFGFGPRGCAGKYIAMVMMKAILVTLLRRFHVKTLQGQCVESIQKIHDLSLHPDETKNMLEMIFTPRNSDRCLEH

[16] = qHTS assay to identify aromatase inhibitors - cell viability counter screen (AID 743084)
[17] = qHTS assay for identifying genotoxic compounds that show differential cytotoxicity against isogenic chicken DT40 cell lines with known DNA damage response pathways - wild type cell line (AID 743012); further: nearly all actives have a fitted effect of over 60% in size
In short: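 Wild-type DT40 cells (300/well) exposed to compounds for 40 hours at 37 C/5% CO2. Viability read by CellTiter-Glo luminescence after 30 min at room temperature.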

[18] = biological target: Androgen receptor (Homo sapiens) (UniProt P10275); assay: qHTS assay to identify small molecule antagonists of the androgen receptor (AR) signaling pathway (AID 743035; active means well fitted inhibition curve with a large enough effect in the signal ratio in the repeat runs, not every such curve was filed as active; the % refers to the signal ratio)
Androgen receptor (Homo sapiens), sequence (P10275 whole entry, looked up): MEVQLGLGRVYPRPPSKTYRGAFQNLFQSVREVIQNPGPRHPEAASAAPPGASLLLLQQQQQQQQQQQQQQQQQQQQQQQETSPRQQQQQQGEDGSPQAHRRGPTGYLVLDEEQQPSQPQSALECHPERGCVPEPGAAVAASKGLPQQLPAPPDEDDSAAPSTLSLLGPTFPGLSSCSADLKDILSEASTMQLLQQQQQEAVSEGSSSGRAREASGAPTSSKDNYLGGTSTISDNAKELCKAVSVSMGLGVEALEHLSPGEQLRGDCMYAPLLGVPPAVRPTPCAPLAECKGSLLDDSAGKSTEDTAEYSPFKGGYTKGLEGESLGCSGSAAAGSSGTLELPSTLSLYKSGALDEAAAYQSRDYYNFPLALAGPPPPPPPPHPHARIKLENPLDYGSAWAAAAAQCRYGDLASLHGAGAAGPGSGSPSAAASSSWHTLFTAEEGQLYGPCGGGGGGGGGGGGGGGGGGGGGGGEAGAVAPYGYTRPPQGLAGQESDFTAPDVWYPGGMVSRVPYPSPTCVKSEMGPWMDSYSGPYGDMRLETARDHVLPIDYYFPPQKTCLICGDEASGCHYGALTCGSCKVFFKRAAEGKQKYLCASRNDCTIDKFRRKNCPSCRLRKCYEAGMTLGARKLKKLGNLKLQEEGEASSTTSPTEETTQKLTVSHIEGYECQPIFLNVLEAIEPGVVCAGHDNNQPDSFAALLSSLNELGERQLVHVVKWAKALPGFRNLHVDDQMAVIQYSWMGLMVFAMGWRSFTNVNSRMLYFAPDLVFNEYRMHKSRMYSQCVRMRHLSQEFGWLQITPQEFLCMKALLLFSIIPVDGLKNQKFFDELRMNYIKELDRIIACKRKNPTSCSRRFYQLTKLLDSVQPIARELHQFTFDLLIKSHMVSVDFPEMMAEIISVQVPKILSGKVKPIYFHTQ
In short: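 HEK293 cells stably carrying UAS-beta-lactamase reporter, 2,000/well, given compounds plus R1881 agonist and incubated 16 h at 37C. LiveBLAzer B/G FRET substrate then added for 2 h at room temperature before fluorescence reading.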

[19] = biological target: Androgen receptor (Homo sapiens) (UniProt P10275); assay: qHTS assay to identify small molecule agonists of the androgen receptor (AR) signaling pathway (AID 743036; active means well fitted activation curve with a large enough effect in the signal ratio in the repeat runs, with a control signal flat, not every such curve was filed as active; the % refers to the signal ratio)
In short: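 Cell-based FRET reporter assay: HEK293 line with a UAS-beta-lactamase construct, compounds added in DMSO, 16 h exposure at 37C, then 2 h substrate step at room temperature and fluorescence intensity read.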

[20] = biological target: Androgen receptor (Homo sapiens) (UniProt P10275); assay: qHTS assay to identify small molecule agonists of the androgen receptor (AR) signaling pathway using the MDA cell line (AID 743040; further: nearly all actives have a fitted effect of over 20% in size)
In short: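 MDA-kb2 breast carcinoma cells carrying MMTV-luciferase (responsive to AR and GR), plated 5 h then treated 16 h with compounds at 37C, 0% CO2. Read-out was ONE-Glo luminescence after 30 min at room temperature.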
On the % scale 0 is the no-effect control and ±100 the full control effect.

CCCCCCCC(=O)N(C)C
inactive: outcome [1] | Potency [2] | Potency [3] | outcome [4] | outcome [5] | Potency [6] | Potency [7] | Potency [8] | outcome [9] | Potency [10] | Potency [11] | Potency [12] | Potency [13] | outcome [14] | Potency [15] | outcome [16]

O=c1[nH]c(=O)c2cn[nH]c2[nH]1
inactive: outcome [1] | Potency [17] | Potency [3] | outcome [4] | Potency [10] | outcome [14] | Potency [15] | outcome [16]

C=CCCCCCCCCOC(C)=O
inactive: outcome [1] | Potency [17] | Potency [2] | outcome [5] | Potency [6] | Potency [7] | Potency [8] | outcome [9] | Potency [10] | Potency [11] | Potency [12] | Potency [13] | outcome [14] | Potency [15] | outcome [16]

Nc1ccc(C(=O)NCC(=O)O)cc1
inactive: outcome [1] | Potency [17] | Potency [3] | outcome [4] | outcome [5] | Potency [6] | Potency [7] | Potency [8] | outcome [9] | Potency [10] | Potency [11] | Potency [12] | Potency [13] | outcome [14] | Potency [15] | outcome [16]

CCCCCCCCCCCCCCCCN(C)C
inactive: viability change, negative = cytotoxic [1] 9.67% [at 7.04 µM] | activity change, negative = cytotoxicity [17] 9.27% [at 8.52 µM] | activity change, negative = cytotoxicity [4] -5.02% [at 7.04 µM] | activity change, negative = inhibition [18] -9.68% [at 7.04 µM] | activation [19] -6% [at 6.9 µM] | activity change [20] 0.294% [at 8.47 µM] | viability change, negative = cytotoxic [5] -2.54% [at 8.47 µM] | activity change, negative = cytotoxic [6] 0.507% [at 8.44 µM] | activity, negative = inhibition [7] 0.216% [at 8.44 µM] | activation [8] 0.259% [at 8.08 µM] | activity, negative = inhibition [9] -6.54% [at 6.71 µM] | activity, negative = cytotoxicity [10] -9.33% [at 6.72 µM] | activation [11] -5.38% [at 6.71 µM] | activation [12] -2.47% [at 8.47 µM] | activity change, negative = inhibition [13] -1.23% [at 8.47 µM] | activity change, negative = cytotoxicity [14] -2.87% [at 8.47 µM] | activity, negative = inhibition [15] 3.06% [at 8.47 µM] | activity change, negative = cytotoxicity [16] 0.21% [at 8.47 µM]

CC(C)CC(=O)N[C@H](C(=O)N[C@H](C(=O)N[C@@H](CC(C)C)[C@@H](O)CC(=O)N[C@@H](C)C(=O)N[C@@H](CC(C)C)[C@@H](O)CC(=O)O)C(C)C)C(C)C (Isovaleryl-VV[Sta]A[Sta]-OH)
inactive: outcome [1] | Potency [17] | Potency [3] | outcome [4] | Potency [7] | Potency [8] | Potency [10] | outcome [14] | Potency [15] | outcome [16]

CC12CCCC=C1C(=O)OC2=O (centres undefined)
inactive: outcome [1] | Potency [17] | Potency [3] | outcome [4] | outcome [18] | outcome [19] | outcome [20] | outcome [5] | Potency [7] | Potency [8] | Potency [10] | outcome [14] | Potency [15] | outcome [16]

CC(=O)c1c(C)cc(C(C)(C)C)cc1C
inactive: outcome [1] | Potency [17] | Potency [2] | outcome [4] | outcome [5] | Potency [6] | Potency [7] | Potency [8] | Potency [10] | outcome [14] | Potency [15] | outcome [16]

O=C[C@@H](O)[C@H](O)[C@H](O)CO
inactive: outcome [1] | Potency [2] | Potency [3] | outcome [4] | outcome [18] | outcome [19] | outcome [20] | Potency [6] | Potency [7] | Potency [8] | Potency [10] | outcome [14] | Potency [15] | outcome [16]

CC(C)(C)C(=O)NCCCC(=O)O
inactive: Potency [17] | Potency [2] | Potency [3] | outcome [4] | outcome [5] | Potency [6] | Potency [7] | Potency [8] | outcome [9] | Potency [10] | Potency [11] | Potency [12] | Potency [13] | outcome [14] | Potency [15] | outcome [16]
